Results on three sequences are retold here after PMC7862700, “An all-to-all approach to the identification of sequence-specific readers for epigenetic DNA modifications on cytosine”.

What all share (experiment): DAPPL (digital affinity profiling via proximity ligation, sequencing); 10 mM Tris-HCl pH 7.5, 50 mM NaCl, 1 mM DTT, 4% glycerol, room temperature, 30 min; GST-TFs on glutathione beads, 16-mer random dsDNA library, 0.1% formaldehyde crosslink after washing; high values mean tight binding
Holding throughout (settings): protein: recombinant; tags: N-terminal GST; dsDNA, one strand shown

In one experiment the target is T1, GABPA (Homo sapiens, UniProt Q06546 1-454).
T1 sequence: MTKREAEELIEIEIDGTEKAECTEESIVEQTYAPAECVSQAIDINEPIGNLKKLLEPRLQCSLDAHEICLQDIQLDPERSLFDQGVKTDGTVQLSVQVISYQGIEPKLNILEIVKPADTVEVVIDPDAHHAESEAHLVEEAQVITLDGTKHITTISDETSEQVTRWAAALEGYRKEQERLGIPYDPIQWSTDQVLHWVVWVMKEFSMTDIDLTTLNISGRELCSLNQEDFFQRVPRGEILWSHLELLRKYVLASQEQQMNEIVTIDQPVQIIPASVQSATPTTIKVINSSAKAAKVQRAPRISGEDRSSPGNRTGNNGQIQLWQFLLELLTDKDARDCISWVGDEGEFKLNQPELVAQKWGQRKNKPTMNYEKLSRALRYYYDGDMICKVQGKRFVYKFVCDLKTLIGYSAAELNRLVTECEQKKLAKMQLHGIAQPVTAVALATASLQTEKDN
The method in brief:
(§1)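 The binding signal reported is, for every hexamer, its read frequency for a factor over its read frequency for the tag-only sample. Reads came from pools of yeast-expressed, GST-fused human transcription factors on glutathione beads, barcoded with DNA and mixed with that sample, which were incubated with 200 nmole of a random double-stranded 16-mer DNA library in Tris/NaCl/DTT/glycerol buffer at room temperature for 30 min. After washing, the pools were crosslinked with 0.1% formaldehyde, proximity-ligated with BsaI/T4 ligase for 1 h at 37 °C, PCR-amplified and sequenced on an Illumina NextSeq500.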

A further experiment deals with T2, EHF (Homo sapiens, UniProt Q9NZC4 1-300).
T2 sequence: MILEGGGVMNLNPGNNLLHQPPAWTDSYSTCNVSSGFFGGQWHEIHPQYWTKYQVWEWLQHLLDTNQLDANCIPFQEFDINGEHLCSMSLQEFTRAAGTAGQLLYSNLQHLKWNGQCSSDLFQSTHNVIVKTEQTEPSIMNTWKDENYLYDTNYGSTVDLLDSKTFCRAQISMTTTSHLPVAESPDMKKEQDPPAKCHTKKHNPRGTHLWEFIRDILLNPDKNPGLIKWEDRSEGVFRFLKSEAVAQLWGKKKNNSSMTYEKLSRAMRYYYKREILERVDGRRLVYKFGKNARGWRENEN
The procedure, abridged: as §1

The target of a further experiment is ETV5 (Homo sapiens, UniProt P41161 1-510). The method in brief: as §1
Sequence of ETV5 (P41161 whole entry): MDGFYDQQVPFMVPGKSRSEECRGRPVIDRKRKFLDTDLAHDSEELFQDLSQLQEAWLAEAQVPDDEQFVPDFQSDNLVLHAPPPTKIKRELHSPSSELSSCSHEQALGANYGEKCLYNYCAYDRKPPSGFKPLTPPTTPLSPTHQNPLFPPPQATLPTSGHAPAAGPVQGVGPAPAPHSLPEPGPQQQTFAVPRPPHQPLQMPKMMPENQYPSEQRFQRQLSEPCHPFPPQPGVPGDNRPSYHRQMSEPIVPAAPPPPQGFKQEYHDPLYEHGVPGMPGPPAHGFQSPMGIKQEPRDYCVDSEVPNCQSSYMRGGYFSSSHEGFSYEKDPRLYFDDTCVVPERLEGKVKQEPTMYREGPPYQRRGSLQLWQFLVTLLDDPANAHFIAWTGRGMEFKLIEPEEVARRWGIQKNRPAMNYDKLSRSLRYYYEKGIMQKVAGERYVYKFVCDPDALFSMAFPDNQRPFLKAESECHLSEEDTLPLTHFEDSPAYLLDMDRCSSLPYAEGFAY
The target in another experiment is T3, ELK4 (Homo sapiens, UniProt P28324-2 1-405).
T3 sequence: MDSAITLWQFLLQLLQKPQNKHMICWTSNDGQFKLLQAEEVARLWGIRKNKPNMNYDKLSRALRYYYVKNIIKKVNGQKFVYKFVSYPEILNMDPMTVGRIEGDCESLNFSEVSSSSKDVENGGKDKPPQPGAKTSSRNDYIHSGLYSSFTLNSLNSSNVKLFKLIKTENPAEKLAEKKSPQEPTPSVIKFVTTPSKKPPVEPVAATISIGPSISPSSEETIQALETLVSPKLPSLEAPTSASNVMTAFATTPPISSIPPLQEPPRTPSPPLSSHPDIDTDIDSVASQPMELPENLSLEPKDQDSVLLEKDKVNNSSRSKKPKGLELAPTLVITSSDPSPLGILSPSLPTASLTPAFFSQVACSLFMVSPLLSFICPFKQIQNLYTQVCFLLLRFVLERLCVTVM
The procedure, abridged:
as §1

A further experiment has as its target T4, ETV3 (Homo sapiens, UniProt P41162-2 1-143).
T4 sequence: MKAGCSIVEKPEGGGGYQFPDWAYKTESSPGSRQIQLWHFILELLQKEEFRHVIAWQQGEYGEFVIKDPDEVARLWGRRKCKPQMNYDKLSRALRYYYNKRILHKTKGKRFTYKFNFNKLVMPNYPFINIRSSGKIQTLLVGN
The method in brief:
as §1

A further experiment deals with ELF4 (Homo sapiens, UniProt Q99607 1-663). The method in brief:
as §1

For another experiment, the target named is T5, ETV2 (Homo sapiens, UniProt O00321 1-342).
T5 sequence: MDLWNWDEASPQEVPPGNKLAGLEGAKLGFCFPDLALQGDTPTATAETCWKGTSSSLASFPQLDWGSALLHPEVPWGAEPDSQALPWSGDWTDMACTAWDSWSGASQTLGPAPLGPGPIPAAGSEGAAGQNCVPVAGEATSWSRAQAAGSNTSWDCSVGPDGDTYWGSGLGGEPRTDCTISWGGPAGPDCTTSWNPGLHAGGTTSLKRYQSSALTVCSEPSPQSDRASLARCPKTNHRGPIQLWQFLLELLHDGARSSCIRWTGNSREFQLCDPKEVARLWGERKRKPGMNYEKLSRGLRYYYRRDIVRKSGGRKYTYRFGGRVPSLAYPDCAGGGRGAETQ
The method in brief:
as §1

For a further experiment, the target named is T6, ELF3 (Homo sapiens, UniProt P78545 1-371).
T6 sequence: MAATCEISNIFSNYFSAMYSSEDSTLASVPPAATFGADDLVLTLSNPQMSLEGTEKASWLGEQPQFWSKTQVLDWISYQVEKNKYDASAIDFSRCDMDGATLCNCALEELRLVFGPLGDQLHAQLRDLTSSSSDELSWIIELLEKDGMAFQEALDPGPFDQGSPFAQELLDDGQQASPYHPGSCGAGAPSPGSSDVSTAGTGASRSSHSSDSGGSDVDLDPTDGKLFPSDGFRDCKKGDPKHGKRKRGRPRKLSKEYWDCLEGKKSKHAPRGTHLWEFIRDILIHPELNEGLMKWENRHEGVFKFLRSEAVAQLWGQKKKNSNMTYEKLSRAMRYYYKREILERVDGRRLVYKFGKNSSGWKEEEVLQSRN
The method in brief: as §1

For another experiment, the target named is ETV1 (Homo sapiens, UniProt P50549 1-477). The procedure, abridged:
as §1

The next experiment deals with T7, ERF (Homo sapiens, UniProt P50548 1-548).
T7 sequence: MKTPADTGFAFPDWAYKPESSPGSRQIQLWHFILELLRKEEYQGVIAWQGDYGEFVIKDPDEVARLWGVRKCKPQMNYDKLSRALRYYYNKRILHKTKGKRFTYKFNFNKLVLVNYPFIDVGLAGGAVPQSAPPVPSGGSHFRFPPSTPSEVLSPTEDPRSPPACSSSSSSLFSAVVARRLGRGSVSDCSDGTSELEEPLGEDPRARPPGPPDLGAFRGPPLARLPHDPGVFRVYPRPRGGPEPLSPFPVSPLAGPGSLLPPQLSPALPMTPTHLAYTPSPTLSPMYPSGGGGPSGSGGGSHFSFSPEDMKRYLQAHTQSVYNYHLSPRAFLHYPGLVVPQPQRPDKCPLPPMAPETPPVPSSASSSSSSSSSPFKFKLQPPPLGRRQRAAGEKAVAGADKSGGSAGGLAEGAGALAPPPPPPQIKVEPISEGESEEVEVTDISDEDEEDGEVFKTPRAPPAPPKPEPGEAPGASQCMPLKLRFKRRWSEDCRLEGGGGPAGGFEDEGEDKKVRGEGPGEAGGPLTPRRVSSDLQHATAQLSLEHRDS
The method in brief:
as §1

A further experiment concerns the target T8, ETV7 (Homo sapiens, UniProt Q9Y603 1-341).
T8 sequence: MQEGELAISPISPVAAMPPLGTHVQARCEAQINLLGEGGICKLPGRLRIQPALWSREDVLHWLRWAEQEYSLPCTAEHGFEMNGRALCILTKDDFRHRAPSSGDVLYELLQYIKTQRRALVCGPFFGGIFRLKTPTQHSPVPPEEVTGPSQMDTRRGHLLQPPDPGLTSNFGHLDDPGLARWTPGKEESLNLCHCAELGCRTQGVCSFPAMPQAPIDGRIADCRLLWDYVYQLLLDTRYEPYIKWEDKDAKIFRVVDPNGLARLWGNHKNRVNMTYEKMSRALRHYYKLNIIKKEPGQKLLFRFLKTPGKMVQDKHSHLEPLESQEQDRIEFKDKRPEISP
The procedure, abridged: as §1

In a further experiment the target is ETV6 (Homo sapiens, UniProt P41212 1-452). The procedure, abridged: as §1
Sequence of ETV6 (P41212 whole entry): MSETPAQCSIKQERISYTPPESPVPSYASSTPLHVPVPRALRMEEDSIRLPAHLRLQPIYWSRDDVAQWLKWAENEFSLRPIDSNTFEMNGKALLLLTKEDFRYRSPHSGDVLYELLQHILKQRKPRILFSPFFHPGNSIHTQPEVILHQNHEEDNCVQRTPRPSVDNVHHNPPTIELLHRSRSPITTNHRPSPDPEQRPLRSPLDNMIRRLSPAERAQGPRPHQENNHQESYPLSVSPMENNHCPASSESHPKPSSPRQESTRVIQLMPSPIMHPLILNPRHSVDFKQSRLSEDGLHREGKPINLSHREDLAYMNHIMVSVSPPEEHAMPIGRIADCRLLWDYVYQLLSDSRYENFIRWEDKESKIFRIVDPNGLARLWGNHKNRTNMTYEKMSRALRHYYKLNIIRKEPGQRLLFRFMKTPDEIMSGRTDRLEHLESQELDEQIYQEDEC
Another experiment has as its target T9, ERG (Homo sapiens, UniProt P11308 1-479).
T9 sequence: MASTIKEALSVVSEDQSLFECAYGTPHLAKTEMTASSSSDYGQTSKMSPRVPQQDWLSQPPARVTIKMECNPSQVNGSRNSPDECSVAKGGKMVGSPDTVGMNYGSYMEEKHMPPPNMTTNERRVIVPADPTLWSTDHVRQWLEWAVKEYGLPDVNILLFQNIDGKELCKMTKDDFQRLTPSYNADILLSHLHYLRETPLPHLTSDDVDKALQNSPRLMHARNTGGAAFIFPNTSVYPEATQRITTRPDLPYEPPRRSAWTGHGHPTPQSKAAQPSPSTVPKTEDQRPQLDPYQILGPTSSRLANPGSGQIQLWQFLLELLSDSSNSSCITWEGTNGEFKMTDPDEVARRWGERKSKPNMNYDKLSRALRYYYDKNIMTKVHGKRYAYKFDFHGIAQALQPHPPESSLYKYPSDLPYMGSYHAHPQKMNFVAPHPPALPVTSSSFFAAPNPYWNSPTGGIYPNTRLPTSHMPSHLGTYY
The method in brief: as §1

In a further experiment the target is SPIB (Homo sapiens, UniProt Q01892 1-262). The procedure, abridged:
as §1

Another experiment addresses T10, ETV3L (Homo sapiens, UniProt Q6ZN32 1-361).
T10 sequence: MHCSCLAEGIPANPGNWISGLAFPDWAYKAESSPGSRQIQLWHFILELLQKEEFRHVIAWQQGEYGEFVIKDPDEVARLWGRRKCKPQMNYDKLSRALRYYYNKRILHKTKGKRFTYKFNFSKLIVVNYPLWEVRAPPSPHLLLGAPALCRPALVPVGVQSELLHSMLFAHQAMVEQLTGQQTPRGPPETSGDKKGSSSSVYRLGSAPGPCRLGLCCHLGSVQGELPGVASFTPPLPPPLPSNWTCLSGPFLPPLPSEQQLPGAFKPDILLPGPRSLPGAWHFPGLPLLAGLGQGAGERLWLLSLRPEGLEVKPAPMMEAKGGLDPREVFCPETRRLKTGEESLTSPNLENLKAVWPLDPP
The procedure, abridged: as §1

In a further experiment the target is T11, ETS2 (Homo sapiens, UniProt P15036 1-469).
T11 sequence: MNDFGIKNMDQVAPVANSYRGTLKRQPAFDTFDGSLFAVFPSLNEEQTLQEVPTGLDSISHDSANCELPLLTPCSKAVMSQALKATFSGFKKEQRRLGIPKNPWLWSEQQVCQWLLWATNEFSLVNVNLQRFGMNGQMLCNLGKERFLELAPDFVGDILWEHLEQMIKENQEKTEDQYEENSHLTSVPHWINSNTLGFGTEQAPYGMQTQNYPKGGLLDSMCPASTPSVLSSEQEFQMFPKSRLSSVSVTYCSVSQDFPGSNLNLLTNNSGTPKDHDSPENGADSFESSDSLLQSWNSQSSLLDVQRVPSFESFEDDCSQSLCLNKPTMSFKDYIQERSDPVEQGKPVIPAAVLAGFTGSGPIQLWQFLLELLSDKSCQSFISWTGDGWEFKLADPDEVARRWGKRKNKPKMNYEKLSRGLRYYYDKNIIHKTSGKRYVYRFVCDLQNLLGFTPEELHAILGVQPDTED
The method in brief:
as §1

The next experiment has as its target T12, SPDEF (Homo sapiens, UniProt O95238 1-335).
T12 sequence: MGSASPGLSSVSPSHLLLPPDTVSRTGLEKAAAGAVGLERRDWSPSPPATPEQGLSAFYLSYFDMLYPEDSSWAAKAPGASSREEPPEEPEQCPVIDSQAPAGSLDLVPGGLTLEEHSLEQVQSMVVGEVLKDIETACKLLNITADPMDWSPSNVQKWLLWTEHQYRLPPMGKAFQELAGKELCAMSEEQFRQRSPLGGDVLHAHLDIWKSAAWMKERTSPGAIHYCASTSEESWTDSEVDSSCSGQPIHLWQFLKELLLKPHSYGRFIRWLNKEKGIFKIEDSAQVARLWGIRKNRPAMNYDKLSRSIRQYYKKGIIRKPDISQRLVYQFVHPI
The procedure, abridged: as §1

Sequence of ELF4 (Q99607 whole entry): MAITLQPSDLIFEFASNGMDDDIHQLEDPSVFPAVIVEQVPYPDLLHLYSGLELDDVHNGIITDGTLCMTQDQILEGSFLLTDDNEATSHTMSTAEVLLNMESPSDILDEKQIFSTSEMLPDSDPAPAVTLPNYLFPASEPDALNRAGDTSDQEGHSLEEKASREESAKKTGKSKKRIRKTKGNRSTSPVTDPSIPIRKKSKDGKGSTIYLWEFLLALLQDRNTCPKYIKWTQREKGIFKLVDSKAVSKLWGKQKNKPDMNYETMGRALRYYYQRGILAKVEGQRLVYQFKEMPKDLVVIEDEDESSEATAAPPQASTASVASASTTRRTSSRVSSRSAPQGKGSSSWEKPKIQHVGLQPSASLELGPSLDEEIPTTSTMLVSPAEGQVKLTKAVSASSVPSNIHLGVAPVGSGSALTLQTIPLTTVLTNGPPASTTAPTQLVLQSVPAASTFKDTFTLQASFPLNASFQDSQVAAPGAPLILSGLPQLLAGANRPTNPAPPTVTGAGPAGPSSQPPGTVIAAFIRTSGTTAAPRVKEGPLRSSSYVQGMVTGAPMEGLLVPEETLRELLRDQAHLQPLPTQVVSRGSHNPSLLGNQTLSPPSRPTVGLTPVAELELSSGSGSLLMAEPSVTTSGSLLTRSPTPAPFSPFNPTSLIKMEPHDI
Sequence of ETV1 (P50549 whole entry): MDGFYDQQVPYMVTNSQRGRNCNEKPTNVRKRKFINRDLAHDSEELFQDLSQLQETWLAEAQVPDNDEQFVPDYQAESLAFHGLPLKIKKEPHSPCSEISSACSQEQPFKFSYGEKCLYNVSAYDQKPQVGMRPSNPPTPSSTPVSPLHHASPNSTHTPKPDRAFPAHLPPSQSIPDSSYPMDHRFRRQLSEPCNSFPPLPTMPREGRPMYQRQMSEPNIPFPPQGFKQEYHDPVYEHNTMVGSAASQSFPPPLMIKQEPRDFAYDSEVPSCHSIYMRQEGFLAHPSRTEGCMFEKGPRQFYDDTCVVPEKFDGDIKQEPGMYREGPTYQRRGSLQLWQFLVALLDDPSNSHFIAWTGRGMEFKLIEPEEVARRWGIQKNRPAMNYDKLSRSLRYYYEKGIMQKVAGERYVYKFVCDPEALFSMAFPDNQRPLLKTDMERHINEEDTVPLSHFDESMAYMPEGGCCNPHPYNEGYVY
Sequence of SPIB (Q01892 whole entry): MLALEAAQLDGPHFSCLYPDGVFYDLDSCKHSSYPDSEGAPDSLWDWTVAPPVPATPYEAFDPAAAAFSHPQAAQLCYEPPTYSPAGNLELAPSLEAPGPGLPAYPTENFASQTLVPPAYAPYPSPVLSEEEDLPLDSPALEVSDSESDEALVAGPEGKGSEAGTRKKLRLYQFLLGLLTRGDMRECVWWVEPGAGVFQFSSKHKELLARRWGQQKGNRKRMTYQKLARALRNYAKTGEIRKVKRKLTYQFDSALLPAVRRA

For the sequence GACTTA, the binding signal in the experiment with GABPA was 1.03 fold enrichment (6-mer frequency, TF over GST control); with EHF, 1.04 fold enrichment (6-mer frequency, TF over GST control); in the experiment with ETV5 it was 1.01 fold enrichment (6-mer frequency, TF over GST control); with ELK4, 1 fold enrichment (6-mer frequency, TF over GST control); with ETV3, 1.02 fold enrichment (6-mer frequency, TF over GST control).
As to AGAAGT, the binding signal with GABPA is 1.05 fold enrichment (6-mer frequency, TF over GST control); with EHF, 1.06 fold enrichment (6-mer frequency, TF over GST control); with ETV5, 1.09 fold enrichment (6-mer frequency, TF over GST control); with ELF4, 1.06 fold enrichment (6-mer frequency, TF over GST control); in the experiment with ELK4, 1.16 fold enrichment (6-mer frequency, TF over GST control); with ETV2 it was 1.03 fold enrichment (6-mer frequency, TF over GST control). In addition, the binding signal is 1.05 fold enrichment (6-mer frequency, TF over GST control) with ELF3; 1.05 fold enrichment (6-mer frequency, TF over GST control) in the experiment with ETV1; 1.05 fold enrichment (6-mer frequency, TF over GST control) with ERF; 1.13 fold enrichment (6-mer frequency, TF over GST control) in the experiment with ETV7; 1.01 fold enrichment (6-mer frequency, TF over GST control) with ETV3; 1.07 fold enrichment (6-mer frequency, TF over GST control) with ETV6.
For the sequence TAGGAT, the binding signal was 1.07 fold enrichment (6-mer frequency, TF over GST control) with ERG; 1.06 fold enrichment (6-mer frequency, TF over GST control) in the experiment with EHF; 1.03 fold enrichment (6-mer frequency, TF over GST control) with SPIB; 1.03 fold enrichment (6-mer frequency, TF over GST control) with ETV5; 1 fold enrichment (6-mer frequency, TF over GST control) with ELF4; 1.03 fold enrichment (6-mer frequency, TF over GST control) in the experiment with ETV2. For the same sequence, the binding signal with ELF3 was 1.03 fold enrichment (6-mer frequency, TF over GST control); with ERF, 1.02 fold enrichment (6-mer frequency, TF over GST control); in the experiment with ETV3L, 1.06 fold enrichment (6-mer frequency, TF over GST control); with ETS2, 1.03 fold enrichment (6-mer frequency, TF over GST control); with SPDEF, 1.22 fold enrichment (6-mer frequency, TF over GST control); with ETV6, 1.06 fold enrichment (6-mer frequency, TF over GST control).
